Test results from the supplement of paper PMC10338343.
± gives the standard deviation.

test system: MILI (PIWIL2) piRISC loaded with L1MC piRNA (26 nt); test: pre-steady-state target cleavage rate (min^-1); guide: L1MC piRNA 5'p-UAACUAAAUACUAUGCAAGCUGUAGG; MIWI and MILI are mouse PIWI proteins and EfPiwi is from a freshwater sponge; tags in brackets are library labels; higher = faster piRNA-guided slicing of the target; conditions: auxiliary factor: none (no GTSF1)
Summary of the method: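 Sequencing of uncleaved targets, normalised to depth and to weakly complementary targets, was the readout of this Cleave-'n-Seq assay. A transcribed, DNA-blocked target RNA library (0.1 nM) was mixed with 1 nM active affinity-purified piRISC carrying one synthetic guide, with or without 500 nM GTSF1 partner protein, in HEPES–potassium acetate buffer at 33 °C for 0–8 or 0–960 min. Three trials were pooled, k3 was capped at 0.0001 min^-1, and a burst-and-steady-state fit gave the pre-steady-state cleavage rate.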

Sequence | pre-steady-state target cleavage rate
UCCUGGAUCAGCUUGCAAGUAUUUAGUUA | 0.00478 ± 0.0023
UCCUGGAUGUCCAAGCAUAGUAUUUAGUUA | 0.00547 ± 0.0023
UCCUGGAUGAGCUUGCAUUGUAUUUAGUUA | 0.00846 ± 0.0023
UCCUGGAUGUGGUUGCAUUGUAUUUAGUUA | 0.00721 ± 0.0036
UCCUGGAACAGCUUGGAUUGUAUUUAGUUA | 0.00295 ± 0.0026
UCCUGGAUGUCGUUGCAUAGUAAAUAGUUA | 0.00437 ± 0.0023
UCCUGGAUGUCGAUGCCUAGUAUUUAGUUA | 0.00351 ± 0.0023
UCCUGGAUGUCGUUGCAUAGUAUUGAGUUA | 0.00363 ± 0.0032
UCCUGGAUGUCCUUGCAUAGGUAUUUAGUUA | 0.00689 ± 0.0025
UCCUGGUACAGGCUUGCAUAGUAUUUAGUUA | 0.0131 ± 0.0043
UCCUGCUACAGCUUGCAUUCUAUUUAGUUA | 0.00339 ± 0.0024
UCCUGGUACAGCAACCAUAGUAUUUAGUUA | 0.00442 ± 0.0027
UCCUGGAUGUCGAAGCAUAGUACUUUAGUUA | 0.00317 ± 0.002
UCCUGGAUCAGCUUCCUUAGUAUUUAGUUA | 0.00478 ± 0.0016
UCCUCCUACAGCAAGCAUAGUAUUUAGUUA | 0.00806 ± 0.0019
UCCUGGAUGUCGUUGCAUAGUAUUUAGUAA | 0.00351 ± 0.0029
UCCUGGAUGUGCUUGCAUAGUACUUAGUUA | 0.00413 ± 0.0024
UCCUGGAUGUGUUGCAUAGUAUUUAGUUA | 0.00684 ± 0.0022
UCCUGGAACUGCUUGCAUAGUAUUAAGUUA | 0.00346 ± 0.0024
UCCUGGAUGAGCUUCCAAAGUAUUUAGUUA | 0.00379 ± 0.0027
UCCUGGAUGUGCUUGCAUAGUAUUUAGUGUA | 0.00366 ± 0.0034
UCCUGGAUGAGCAUGGAUAGUAUUUAGUUA | 0.0105 ± 0.0024
UCCUGGAUGUCGUUGCAUAGUAUCUUAGUUA | 0.00848 ± 0.0026
UCCUGGAUGUCGUUGCAUAGUUUUUAGUUA | 0.00595 ± 0.0026
